Consider 15 compounds from the supplement of paper PMC9492666.

One assay concerns HCC1937. Nature of the assay: relative cell viability, compound + erastin, vs DMSO (fraction of DMSO control); higher = less growth inhibition. As to conditions: 72 h.
Another assay deals with MDA-MB-231. The assay is described as above. The conditions noted are these: 72 h.

Structures can show the parent of a compound that is named as a salt.
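Also: viability read by CCK-8 kit in 96-well plates, part of a combination screen pairing lipid-metabolism-targeting compounds with erastin.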

On to `CCc1ccc(CCOc2ccc(CC3SC(=O)NC3=O)cc2)nc1` (stereo not given) [Pioglitazone] + CCOc1ccccc1-n1c(C(C)N2CCN(C(=O)COc3ccc(Cl)cc3)CC2)nc2ccccc2c1=O [erastin], for which the relative cell viability in the assay with HCC1937 was 0.803; in the assay with MDA-MB-231 it was 0.551.

Take `CC(C)(C)c1ccc(-c2nc3ccccc3[nH]2)cc1` + CCOc1ccccc1-n1c(C(C)N2CCN(C(=O)COc3ccc(Cl)cc3)CC2)nc2ccccc2c1=O [erastin]: the relative cell viability in the assay with HCC1937 was determined as 0.225; with MDA-MB-231 it was 0.295.

As for `O=c1c(O[C@@H]2O[C@H](CO)[C@@H](O)[C@H](O)[C@H]2O)c(-c2ccc(O)cc2)oc2cc(O)cc(O)c12` [Astragalin] + CCOc1ccccc1-n1c(C(C)N2CCN(C(=O)COc3ccc(Cl)cc3)CC2)nc2ccccc2c1=O [erastin], the relative cell viability with HCC1937 worked out at 0.584; in the assay on MDA-MB-231, 0.749.

With `CNC(=O)c1cccc(NC(=O)N2CCC(Oc3ccccc3Cl)CC2)c1` + CCOc1ccccc1-n1c(C(C)N2CCN(C(=O)COc3ccc(Cl)cc3)CC2)nc2ccccc2c1=O [erastin], the figures for the relative cell viability with HCC1937 and with MDA-MB-231 were 0.566 and 0.523, respectively.

Consider `C=CC[S+]([O-])C[C@H](N)C(=O)O` (stereo not given in full) [Alliin] + CCOc1ccccc1-n1c(C(C)N2CCN(C(=O)COc3ccc(Cl)cc3)CC2)nc2ccccc2c1=O [erastin], for which the relative cell viability in the assay on HCC1937 came to 0.864; in the assay with MDA-MB-231 it was 0.778.

In the case of `O=P(O)(O)OC(CO)CO` [β-Glycerol phosphate disodium salt pentahydrate] + CCOc1ccccc1-n1c(C(C)N2CCN(C(=O)COc3ccc(Cl)cc3)CC2)nc2ccccc2c1=O [erastin], the relative cell viability in the assay with HCC1937 is 0.614; in the assay on MDA-MB-231, 0.527.

For the compound `CC[C@H](C)C(=O)O[C@H]1C[C@H](O)C=C2C=C[C@H](C)[C@H](CC[C@@H](O)C[C@@H](O)CC(=O)O)[C@H]21` [Pravastatin sodium] + CCOc1ccccc1-n1c(C(C)N2CCN(C(=O)COc3ccc(Cl)cc3)CC2)nc2ccccc2c1=O [erastin], the relative cell viability in the assay on HCC1937 stood at 0.909; in the assay with MDA-MB-231 it was 1.05.

For `CC(C)Cc1ccc([C@H](C)C(=O)O)cc1` [Dexibuprofen] + CCOc1ccccc1-n1c(C(C)N2CCN(C(=O)COc3ccc(Cl)cc3)CC2)nc2ccccc2c1=O [erastin], the relative cell viability amounted to 0.901 in the assay with HCC1937 and 0.642 with MDA-MB-231.

For the compound `CN(CCOc1ccc(CC2SC(=O)NC2=O)cc1)c1ccccn1` (stereo not given) [Rosiglitazone HCl] + CCOc1ccccc1-n1c(C(C)N2CCN(C(=O)COc3ccc(Cl)cc3)CC2)nc2ccccc2c1=O [erastin], the relative cell viability was found to be 0.619 in the assay on HCC1937 and 0.774 in the assay with MDA-MB-231.

In the case of `CN(C)CCOC(=O)COc1ccc(Cl)cc1` [Meclofenoxate hydrochloride] + CCOc1ccccc1-n1c(C(C)N2CCN(C(=O)COc3ccc(Cl)cc3)CC2)nc2ccccc2c1=O [erastin], the values for the relative cell viability in the assay on HCC1937 and in the assay on MDA-MB-231 were 0.693 and 0.81, respectively.

Turning to `COc1cc([C@@H]2Oc3c(O)cc([C@H]4Oc5cc(O)cc(O)c5C(=O)[C@@H]4O)cc3[C@H]2CO)ccc1O` [Silychristin] + CCOc1ccccc1-n1c(C(C)N2CCN(C(=O)COc3ccc(Cl)cc3)CC2)nc2ccccc2c1=O [erastin], the relative cell viability with HCC1937 amounted to 0.584; in the assay on MDA-MB-231, 0.685.

As to `CC(C)C1=CC2=CC[C@@H]3[C@](C)(CCC[C@@]3(C)C(=O)O)[C@H]2CC1` [Abietic Acid] + CCOc1ccccc1-n1c(C(C)N2CCN(C(=O)COc3ccc(Cl)cc3)CC2)nc2ccccc2c1=O [erastin], the relative cell viability in the assay with HCC1937 turned out to be 0.673; with MDA-MB-231, 1.04.

Regarding `CCN(CC)C(=O)N1CCN(C)CC1` [Diethylcarbamazine citrate] + CCOc1ccccc1-n1c(C(C)N2CCN(C(=O)COc3ccc(Cl)cc3)CC2)nc2ccccc2c1=O [erastin], the relative cell viability was found to be 0.729 in the assay on HCC1937 and 0.907 in the assay with MDA-MB-231.

As for `C[C@@H]1C(=O)O[C@H]2[C@H](O)[C@@]34O[C@@H]5OC(=O)[C@H](O)[C@@]56[C@H](C(C)(C)C)[C@H](O)C(OC3=O)[C@]64[C@@]12O` (stereo not given in full) [Ginkgolide C] + CCOc1ccccc1-n1c(C(C)N2CCN(C(=O)COc3ccc(Cl)cc3)CC2)nc2ccccc2c1=O [erastin], the relative cell viability in the assay on HCC1937 is 0.697; with MDA-MB-231, 0.747.

Consider `CC1(C)CC[C@]2(C(=O)O[C@@H]3O[C@H](CO)[C@@H](O)[C@H](O)[C@H]3O)CC[C@]3(C)C(=CC[C@@H]4[C@@]5(C)CC[C@H](O[C@@H]6O[C@H](C(=O)O)[C@@H](O)[C@H](O)[C@H]6O[C@@H]6O[C@H](CO)[C@@H](O)[C@H](O)[C@H]6O)C(C)(C)[C@@H]5CC[C@]43C)[C@@H]2C1` [Ginsenoside Ro] + CCOc1ccccc1-n1c(C(C)N2CCN(C(=O)COc3ccc(Cl)cc3)CC2)nc2ccccc2c1=O [erastin], for which the relative cell viability with HCC1937 turned out to be 0.703; in the assay on MDA-MB-231, 0.726.
